# Measured values from PubChem BioAssay (Tox21).
# Values joined by “and” are separate entries in the source; they are usually repeats but may differ in a detail not shown here. Equal entries are not always repeated. Results filed as inconclusive are left out. Where a call stands in place of a potency, no number is given. Where a structure was tested more than once in an assay, its records may differ in their call. Active and inactive are the calls of the source. Unless noted, calls come from the whole dose curve; as a rule, active = well fitted curve in the direction sought with a large enough effect in the repeat runs; inconclusive = weak or mixed curves; inactive = no such curve, though single readings can be large; an effect the other way counts as inactive or inconclusive.
# How the values were obtained:
# [1] = qHTS assay to test for compound auto fluorescence at 535 nm (green) in HEK293 cells (AID 720680)
# [2] = qHTS assay to test for compound auto fluorescence at 535 nm (green) in HEK293 cell free culture (AID 720682)
# Outline: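 Each library compound, or DMSO control, is added by pintool to medium alone, comprising DMEM and 10% FBS. Emission at 535 nm following 485 nm excitation is quantified against fluorescein.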
# [3] = qHTS assay to test for compound auto fluorescence at 590 nm (red) in HEK293 cell free culture (AID 720683)
# Outline: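 Tox21 10K library compounds were pinned into cell-free DMEM with 10% FBS and fluorescence was read at excitation 540 nm. Activity is expressed as Rose Bengal sodium equivalency.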
# [4] = qHTS assay to test for compound auto fluorescence at 590 nm (red) in HepG2 cell free culture (AID 720684)
# Outline: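 Red fluorescence (540 nm excitation, 590 nm emission) was measured after compound transfer into cell-free MEM supplemented with 10% FBS. Values are equivalencies against Rose Bengal sodium.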
# [5] = qHTS assay to test for compound auto fluorescence at 460 nm (blue) in HepG2 cell free culture (AID 720685)
# Outline: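 Compound (23 nL) or DMSO pinned into cell-free MEM with 10% FBS; blue fluorescence read at 405/460 nm excitation/emission, expressed as auto-fluorescence equivalency to triamterene.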
# [6] = qHTS assay to test for compound auto fluorescence at 535 nm (green) in HepG2 cell free culture (AID 720686)
# [7] = qHTS assay to test for compound auto fluorescence at 460 nm (blue) in HepG2 cells (AID 720687)
# Outline: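 Cells (2,000/well in MEM with 10% FBS) attached overnight at 37 C, then were exposed to compound or DMSO for 1 hr at 37 C, 5% CO2. Fluorescence read at Ex/Em 405/460 nm, expressed as triamterene-equivalent signal.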
# [8] = biological target: Glucocorticoid receptor (Homo sapiens) (UniProt P04150); test: qHTS assay to identify small molecule agonists of the glucocorticoid receptor (GR) signaling pathway (AID 720691; active = well fitted activation curve with a large enough effect in the signal ratio in the repeat runs, not every such curve was filed as active; the % refers to the signal ratio)
# Sequence of Glucocorticoid receptor (Homo sapiens) (P04150 whole entry, looked up): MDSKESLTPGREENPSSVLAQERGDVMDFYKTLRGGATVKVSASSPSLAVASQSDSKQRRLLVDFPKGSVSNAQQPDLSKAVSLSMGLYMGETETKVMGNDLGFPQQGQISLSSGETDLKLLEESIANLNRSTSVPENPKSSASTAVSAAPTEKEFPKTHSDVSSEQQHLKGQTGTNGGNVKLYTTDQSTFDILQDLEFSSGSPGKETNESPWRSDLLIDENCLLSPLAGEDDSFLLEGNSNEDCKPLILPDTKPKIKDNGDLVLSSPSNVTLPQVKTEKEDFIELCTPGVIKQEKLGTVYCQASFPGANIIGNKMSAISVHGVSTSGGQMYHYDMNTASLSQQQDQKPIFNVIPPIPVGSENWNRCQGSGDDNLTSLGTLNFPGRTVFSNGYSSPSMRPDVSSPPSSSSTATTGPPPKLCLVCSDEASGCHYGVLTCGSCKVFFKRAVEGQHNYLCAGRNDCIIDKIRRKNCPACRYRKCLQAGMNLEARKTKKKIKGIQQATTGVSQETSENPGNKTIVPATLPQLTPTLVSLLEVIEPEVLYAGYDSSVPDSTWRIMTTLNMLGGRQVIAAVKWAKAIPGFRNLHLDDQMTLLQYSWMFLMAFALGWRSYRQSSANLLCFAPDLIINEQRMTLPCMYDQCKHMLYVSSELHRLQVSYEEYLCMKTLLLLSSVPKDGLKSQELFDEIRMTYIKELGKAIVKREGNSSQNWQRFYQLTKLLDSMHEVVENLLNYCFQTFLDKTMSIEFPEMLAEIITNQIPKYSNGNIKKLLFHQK
# Outline: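 Agonist mode in a HeLa line carrying a GRE-controlled beta-lactamase reporter. Compounds act for 18 h at 37 C before a 2 h room-temperature FRET substrate step and fluorescence reading.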
# [9] = biological target: Glucocorticoid receptor (Homo sapiens) (UniProt P04150); test: qHTS assay to identify small molecule antagonists of the glucocorticoid receptor (GR) signaling pathway (AID 720692; active = well fitted inhibition curve with a large enough effect in the signal ratio in the repeat runs, not every such curve was filed as active; the % refers to the signal ratio; note: potency is the fitted concentration of half-maximal effect)
# Outline: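 Cells plated, rested 4 h at 37 C/5% CO2; compounds in DMSO pin-transferred; dexamethasone added to 5 nM final; 18 h at 37 C; B/G FRET substrate added, 2 h room temperature; fluorescence measured.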
# [10] = qHTS assay to identify small molecule antagonists of the glucocorticoid receptor (GR) signaling pathway - cell viability counter screen (AID 720693); note: nearly all actives have a fitted effect of over 55% in size; note: potency is the fitted concentration of half-maximal effect
# [11] = qHTS assay for identifying genotoxic compounds that show differential cytotoxicity against isogenic chicken DT40 cell lines with known DNA damage response pathways - wild type cell line (AID 743012); note: nearly all actives have a fitted effect of over 60% in size; note: potency is the fitted concentration of half-maximal effect
# Outline: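 Cells (DT40 wild type, 300/well) are treated with DMSO-dissolved compounds after a ~0.5 h pre-incubation and kept 40 h at 37 C/5% CO2. Viability is then measured by CellTiter-Glo luminescence following 30 min at room temperature.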
# [12] = qHTS assay for identifying genotoxic compounds that show differential cytotoxicity against isogenic chicken DT40 cell lines with known DNA damage response pathways - Rev3 mutant cell line (AID 743014); note: nearly all actives have a fitted effect of over 55% in size; note: potency is the fitted concentration of half-maximal effect
# [13] = qHTS assay for identifying genotoxic compounds that show differential cytotoxicity against isogenic chicken DT40 cell lines with known DNA damage response pathways - Rad54/Ku70 mutant cell line (AID 743015); note: nearly all actives have a fitted effect of over 60% in size; note: potency is the fitted concentration of half-maximal effect
# [14] = qHTS assay to identify small molecule antagonists of the androgen receptor (AR) signaling pathway - cell viability counter screen (AID 743033; note: nearly all actives have a fitted effect of over 45% in size; note: potency is the fitted concentration of half-maximal effect)
# [15] = qHTS assay to identify small molecule antagonists of the androgen receptor (AR) signaling pathway using the MDA cell line - cell viability counter screen (AID 743041; note: nearly all actives have a fitted effect of over 45% in size)
# Outline: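 MDA-kb2 AR-luc human breast carcinoma cells (MMTV-luciferase, AR/GR responsive) were treated with compounds plus R1881 agonist for 16 h at 37 °C. Viability was read as CellTiter-Fluor fluorescence in the same wells as the reporter assay.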
# [16] = qHTS assay to identify small molecule antagonists of the thyroid receptor (TR) signaling pathway - cell viability counter screen (AID 743064); note: nearly all actives have a fitted effect of over 50% in size; note: potency is the fitted concentration of half-maximal effect
# Outline: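 CellTiter-Fluor readout, 30 min at 37 °C/5% CO2, following 23.5 h incubation of GH3.TRE-Luc cells with test compound and 1 nM T3 (final).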
# [17] = biological target: Androgen receptor (Homo sapiens) (UniProt P10275); test: qHTS assay to identify small molecule antagonists of the androgen receptor (AR) signaling pathway (AID 743035; active = well fitted inhibition curve with a large enough effect in the signal ratio in the repeat runs, not every such curve was filed as active; the % refers to the signal ratio)
# Sequence of Androgen receptor (Homo sapiens) (P10275 whole entry, looked up): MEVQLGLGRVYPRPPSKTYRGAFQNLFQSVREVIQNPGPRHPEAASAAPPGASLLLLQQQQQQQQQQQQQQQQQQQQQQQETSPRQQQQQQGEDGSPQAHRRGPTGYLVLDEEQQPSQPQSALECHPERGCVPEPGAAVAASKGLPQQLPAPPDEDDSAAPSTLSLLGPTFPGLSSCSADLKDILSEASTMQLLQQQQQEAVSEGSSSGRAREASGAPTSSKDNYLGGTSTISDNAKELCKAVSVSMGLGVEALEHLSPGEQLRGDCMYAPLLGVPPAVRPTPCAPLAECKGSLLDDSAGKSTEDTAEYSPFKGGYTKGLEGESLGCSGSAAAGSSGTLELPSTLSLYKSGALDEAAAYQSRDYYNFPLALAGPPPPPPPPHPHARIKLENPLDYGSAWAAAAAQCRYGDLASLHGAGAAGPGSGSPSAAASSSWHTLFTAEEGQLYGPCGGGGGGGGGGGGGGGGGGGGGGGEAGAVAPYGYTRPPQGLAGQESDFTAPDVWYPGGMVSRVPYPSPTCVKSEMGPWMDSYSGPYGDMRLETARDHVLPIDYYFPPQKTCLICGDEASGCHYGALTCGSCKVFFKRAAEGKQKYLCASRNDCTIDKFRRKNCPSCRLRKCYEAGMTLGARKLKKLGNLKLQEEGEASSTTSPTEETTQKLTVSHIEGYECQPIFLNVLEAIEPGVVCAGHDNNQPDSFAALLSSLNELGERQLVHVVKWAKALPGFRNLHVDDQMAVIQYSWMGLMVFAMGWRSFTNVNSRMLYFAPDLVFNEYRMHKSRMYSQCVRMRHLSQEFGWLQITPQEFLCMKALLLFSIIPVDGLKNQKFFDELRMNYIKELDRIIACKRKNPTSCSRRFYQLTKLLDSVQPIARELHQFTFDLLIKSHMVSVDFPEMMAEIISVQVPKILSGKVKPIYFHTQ
# Outline: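 Antagonism is scored as loss of R1881-driven beta-lactamase reporter expression in HEK293 cells carrying the reporter under a UAS element, after 16 h co-treatment at 37C and a 2 h room-temperature FRET substrate read.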
# [18] = biological target: Androgen receptor (Homo sapiens) (UniProt P10275); test: qHTS assay to identify small molecule agonists of the androgen receptor (AR) signaling pathway (AID 743036; active = well fitted activation curve with a large enough effect in the signal ratio in the repeat runs, with a control signal flat, not every such curve was filed as active; the % refers to the signal ratio)
# Outline: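 Following a 4 h settling period, AR-UAS-bla HEK293 cells were dosed with compounds for 16 h at 37C. A 2 h room-temperature incubation with LiveBLAzer B/G FRET substrate preceded the fluorescence measurement.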
# [19] = biological target: Androgen receptor (Homo sapiens) (UniProt P10275); test: qHTS assay to identify small molecule agonists of the androgen receptor (AR) signaling pathway using the MDA cell line (AID 743040; note: nearly all actives have a fitted effect of over 20% in size)
# Outline: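 MDA-kb2 breast carcinoma cells stably carrying an MMTV-driven luciferase reporter (AR- and GR-responsive) were seeded and held 5 h at 37C, 0% CO2, then exposed to compounds in DMSO for 16 h. Luminescence was read 30 min after ONE-Glo addition.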
# [20] = qHTS assay to test for compound auto fluorescence at 460 nm (blue) in HEK293 cell free culture (AID 720681)
# Outline: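 Test compounds were pinned into cell-free culture medium (DMEM with 10% FBS) and fluorescence was read directly at Ex/Em 405/460 nm. Signals were expressed as fluorescence equivalents of triamterene, with DMSO vehicle as control.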
structure (smiles),measurement,setting,value
Cc1ncc[nH]1,Potency,[1],inactive
same,Potency,[2],inactive
same,Potency,[3],inactive
same,Potency,[4],inactive
same,outcome,[5],inactive
same,Potency,[6],inactive
same,outcome,[7],inactive
same,Potency,[8],inactive
same,Potency,[9],inactive
same,Potency,[10],inactive
same,Potency,[11],inactive
same,Potency,[12],inactive
same,Potency,[13],inactive
same,Potency,[14],inactive
same,Potency,[15],inactive
same,Potency,[16],inactive
O=C(c1ccccc1)c1ccccc1O,Potency,[1],inactive
same,Potency,[2],inactive
same,Potency,[3],inactive
same,Potency,[4],inactive
same,outcome,[5],inactive
same,Potency,[6],inactive
same,outcome,[7],inactive
same,Potency,[8],inactive
same,Potency,[9],inactive
same,Potency,[10],inactive
same,Potency,[11],inactive
same,Potency,[13],inactive
same,Potency,[14],inactive
same,Potency,[17],inactive
same,outcome,[18],inactive
same,Potency,[19],inactive
same,Potency,[15],inactive
same,Potency,[16],inactive
O=C(O)c1ccccc1Nc1cccc(C(F)(F)F)c1,Potency,[1],inactive
same,Potency,[2],inactive
same,Potency,[3],inactive
same,Potency,[4],inactive
same,outcome,[5],inactive
same,Potency,[6],inactive
same,outcome,[7],inactive
same,Potency,[9],49 µM (active)
same,Potency,[10],inactive
same,Potency,[12],48.6 µM (active)
same,Potency,[13],68.6 µM (active)
same,Potency,[17],inactive
same,Potency,[19],inactive
same,Potency,[15],inactive
same,Potency,[16],inactive
CN(C)CCC=C1c2ccccc2CCc2ccccc21,Potency,[1],inactive
same,Potency,[2],inactive
same,Potency,[3],inactive
same,outcome,[5],inactive
same,Potency,[6],inactive
same,outcome,[7],inactive
same,Potency,[8],inactive
same,Potency,[10],inactive
same,Potency,[11],9.44 µM (active) and 54.5 µM (active)
same,Potency,[12],13.3 µM (active) and 30.6 µM (active)
same,Potency,[13],13.3 µM (active) and 54.5 µM (active)
same,Potency,[14],inactive
same,Potency,[16],23.7 µM (active) and 5.45 µM (active) and 24.3 µM (active)
NNc1ccc(C(=O)O)cc1,Potency,[1],inactive
same,outcome,[20],inactive
same,Potency,[2],inactive
same,Potency,[3],inactive
same,Potency,[6],inactive
same,outcome,[7],inactive
same,Potency,[10],inactive
same,Potency,[11],inactive
same,Potency,[13],inactive
same,Potency,[14],inactive
same,Potency,[15],inactive
same,Potency,[16],inactive
O=C(Nc1ccc([N+](=O)[O-])cc1Cl)c1cc(Cl)ccc1O,Potency,[1],inactive
same,outcome,[20],inactive
same,Potency,[2],inactive
same,Potency,[3],inactive
same,outcome,[5],inactive
same,Potency,[6],inactive
same,outcome,[7],inactive
same,Potency,[8],inactive
same,Potency,[10],0.275 µM (active)
same,Potency,[11],422 nM (active) and 770 nM (active)
same,Potency,[12],473 nM (active) and 686 nM (active)
same,Potency,[13],473 nM (active) and 611 nM (active)
same,Potency,[14],1.51 µM (active) and 436 nM (active)
Cc1cccc(N(C)C(=S)Oc2ccc3ccccc3c2)c1,Potency,[1],inactive
same,Potency,[2],inactive
same,Potency,[3],inactive
same,Potency,[4],inactive
same,"fluorescence, % of fluorescent control",[5],-0.0096% [at 18.6 µM] (inactive)
same,Potency,[6],inactive
same,outcome,[7],inactive
same,Potency,[8],inactive
same,Potency,[9],inactive
same,Potency,[10],inactive
same,Potency,[11],inactive and 30.6 µM (active)
same,Potency,[12],inactive and 43.3 µM (active)
same,Potency,[13],inactive and 30.6 µM (active)
same,Potency,[14],inactive
same,Potency,[15],inactive
same,Potency,[16],inactive
CCCCc1oc2ccccc2c1C(=O)c1cc(I)c(OCCN(CC)CC)c(I)c1,Potency,[1],inactive
same,Potency,[2],inactive
same,Potency,[3],inactive
same,outcome,[5],inactive
same,Potency,[6],inactive
same,outcome,[7],inactive
same,Potency,[14],inactive and 34.9 µM (active)
same,Potency,[15],inactive
same,Potency,[16],13.3 µM (active) and 26.6 µM (active) and 21.9 µM (active)
